This note sets out measurements from PubChem BioAssay AID686979 (National Center for Advancing Translational Sciences (NCATS), 2013).

Screen size: about 420,000 compounds; about 50,000 (12%) were called active. Another 26% or so got no clear call; they are omitted. Calls come from the whole dose curve; as a rule, active = well fitted inhibition curve with a large enough effect; inconclusive = small, poorly fitted or top-dose-only effect; inactive = flat fitted curve, though single readings scatter. What follows is part of a selection rich in actives, with near analogues and random picks from the rest.
% is set by controls: 0 for no effect and ±100 for the full control effect; potency is the fitted concentration of half-maximal effect.

The assay is described as follows: qHTS for Inhibitors of human tyrosyl-DNA phosphodiesterase 1 (TDP1): qHTS in cells in presence of CPT. Note: nearly all actives have a fitted effect of over 55% in size. The conditions noted are these: chicken DT40 Tdp1-/-;hTDP1 cells + 20 nM CPT, ATP luminescence, 48 h; series mostly up to 46.2 µM; activity change, negative = growth inhibition: at the top concentration. The method, boiled down:
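Chicken DT40 Tdp1-/- cells complemented with human TDP1, 400 cells/well, exposed to compounds plus 20 nM camptothecin for at least 48 h at 37 C; viability read as ATP content by CellTiter-Glo luminescence.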
As to `Cc1ccccc1NC(=O)C1CCCN(C(=O)NCc2ccccc2)C1` (stereo unspecified), the “activity change, negative = growth inhibition” value was -21% (inactive).

Turning to `CC(C)C(=O)Nc1oc(-c2ccccc2)cc1C#N`, the “activity change, negative = growth inhibition” value was 11.7% (inactive).

With `Cc1ccc(NC(=O)CCNC(=O)c2ccc([N+](=O)[O-])cc2)cc1S(=O)(=O)N1CCOCC1`, the “activity change, negative = growth inhibition” value was -17.7% (inactive).

`O=C1C(=O)N(CC2COc3ccccc3O2)c2ccccc21` (stereo unspecified): the Potency is 1.64 µM (active).

As to `FC(F)Oc1ccccc1C1CC(c2ccc(Br)s2)Nc2ncnn21` (stereo unspecified), the Potency is 11.6 µM (active).

With `CCCCCCCC(=O)OC(CN1CCCCCC1)CN1CCCC1=O` (stereo unspecified), the “activity change, negative = growth inhibition” value was 16% (inactive).

On to `COc1ccc(OC)c(NC(=O)C2CCN(S(=O)(=O)c3ccc(C)cc3)CC2)c1`, for which the “activity change, negative = growth inhibition” value was 10.2% (inactive).

Regarding `COc1ccc(CN(Cc2ccc(OC)cc2)C(=O)c2cccs2)cc1`, the “activity change, negative = growth inhibition” value was -25.3% (inactive).

Consider `CCOC(=O)[C@]12CCC=C1N(CCC1=CCCCC1)C(=O)[C@H](CC(=O)NCc1ccc(C)o1)C2`, for which the Potency was 16.4 µM (active).

In the case of `CC1=NOC(=O)/C1=C\c1ccccc1`, the “activity change, negative = growth inhibition” value is -5.28% (inactive).

As to `CSc1nc2nc3c(c(=O)n2[nH]1)CCC3`, the “activity change, negative = growth inhibition” value is -5.28% (inactive).

On to `CC1=CC(C)(C)NC(=S)N1c1ccccc1`, for which the Potency was 20.6 µM (active).

Take `C=CCNC(=S)NNC(=O)c1ccc(Br)o1`: the “activity change, negative = growth inhibition” value is 9.35% (inactive).

`COc1cc(CNCc2ccc(OC)c3ccccc23)cc(OC)c1OC`: the Potency is 9.2 µM (active).

Turning to `COc1ccc(C(=O)COC(=O)Cn2cnc3c2c(=O)n(C)c(=O)n3C)c(OC)c1`, the “activity change, negative = growth inhibition” value was 11.2% (inactive).

Take `COc1ccc(-n2c(SCC(=O)NCc3cccs3)nnc2-c2ccoc2C)cc1`: the “activity change, negative = growth inhibition” value was -25.9% (inactive).

As to `CC(C)C[C@H]1CNC(=O)C(=O)N1C[C@@H]1CCCN1C[C@H](Cc1ccccc1)N1C[C@H](CC(C)C)N(CC2CCCCCC2)C(=O)C1=O`, the “activity change, negative = growth inhibition” value was 2.28% (inactive).

Take `COc1ccc(/C=C2\SC(=S)N(CCC(=O)Nc3cccc(C(=O)O)c3)C2=O)cc1OC`: the “activity change, negative = growth inhibition” value is -14.9% (inactive).

Take `CSCCC(NS(=O)(=O)c1ccc(C)cc1)C(=O)N1CCCC1` (stereo unspecified): the “activity change, negative = growth inhibition” value is 1.59% (inactive).

As to `CCOc1ccc(NC(=O)CN(C)C(=O)c2cccc(S(=O)(=O)N3CCCC3)c2)cc1OCC`, the “activity change, negative = growth inhibition” value was 6.25% (inactive).

Regarding `O=C(C(Cl)Cl)N1CCN(c2ccccn2)CC1`, the “activity change, negative = growth inhibition” value is 6.47% (inactive).

Regarding `COc1ccc(OCC(=O)NNC(=O)C2CCC2)cc1`, the “activity change, negative = growth inhibition” value is -23.6% (inactive).

As for `CC1CCCC(C)N1C(=O)COC(=O)c1ccccc1C(=O)c1ccccc1` (stereo unspecified), the “activity change, negative = growth inhibition” value was -17.9% (inactive).

Regarding `COc1ccc(F)cc1C(=O)COC(=O)c1n[nH]c(=O)c2ccccc12`, the “activity change, negative = growth inhibition” value is -1.47% (inactive).

Regarding `CC(C)CNC(=O)C1(C)CCCN1C(=O)CSc1ccccc1` (stereo unspecified), the “activity change, negative = growth inhibition” value was -17.6% (inactive).

For the compound `N/C(=N\OC(=O)CC1CCCCC1)c1ccccc1`, the “activity change, negative = growth inhibition” value was 3.6% (inactive).
